Measurements taken from PubChem BioAssay (NCI).
This is part of a sample that, as a whole, favours compounds with a hit. Of some 83,000 tested, about 20% had one in any assay.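 48-hour exposure, single concentration, 96-well plates; percent growth endpoint where 0 means no net growth. Active: below 10.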 The source made the active and inactive calls.

system: HOP-62 NSCLC; assay: NCI-60 one-dose screen, 48 h (100 = growth as untreated, 0 = no growth, -100 = all killed); details: 10 µM unless noted

Compound	growth
Nc1c(C(=O)c2ccccc2)sc2nc(-c3cccs3)ccc12	44.5% (inactive)
COc1ccc2c(CCCCC(c3ccccc3)c3ccccc3)c3[n+](cc2c1OC)CCc1cc2c(cc1-3)OCO2	-42.7% (active)
CC(C)(C)C(=O)OCOP(=O)(OCOC(=O)C(C)(C)C)C1CCCN(OC(=O)c2ccccc2)C1=O (centres undefined)	22.8% (inactive)
O=C(Cc1ccccc1)Nc1nnc(NC2CCN(c3nnc(NC(=O)Cc4ccccc4)s3)CC2)s1	75.9% (inactive)
CCCCCCC1(/C=N/NC(N)=O)NC(=O)NC1=O (centres undefined)	78.3% (inactive)
CC(N)C(Cc1ccc(Cl)cc1)c1ccc(Cl)cc1 (centres undefined)	56% (inactive)
CC(C)[C@@H](C)/C=C/[C@@H](C)[C@H]1CCC2=C3C=CC4=CC(=O)CC[C@]4(C)[C@H]3CC[C@@]21C	104% (inactive)
CCOC(=O)C1=C(C)N=C2Sc3cc(OC(F)(F)F)ccc3N2[C@H]1c1ccccn1	47.6% (inactive)
COC(=O)[C@]12CC[C@@H](C)[C@H](C)[C@@H]1C1=CC[C@@H]3[C@@]4(C)C(c5cnco5)=C[C@@](C)(CO)C4=CC[C@@]3(C)[C@]1(C)CC2	93.7% (inactive)
C=C1C(=O)O[C@H]2[C@H]1CC/C(Cn1cc(-c3cc(C)c(C)cc3C)nn1)=C\CC[C@@]1(C)O[C@@H]21	55.7% (inactive)
C=C1C(=O)O[C@H]2[C@H]1CC/C(CNC(=O)c1cc3cc(OC)ccc3[nH]1)=C\CC[C@@]1(C)O[C@@H]21	46.9% (inactive)
C=CCC(=O)N[C@H](/C=C/C(=O)O)Cc1ccc(-c2cc(Cl)cc(Cl)c2)cc1	82% (inactive)
NN1C(=O)CSC1=S	81.7% (inactive)
CC(=O)C(C(C)=O)C(c1ccccc1)C(C(C)=O)C(C)=O	98.4% (inactive)
COc1cc(NCCN(CC(C)C)CC(C)C)c2ncc(C)cc2c1	51.5% (inactive)
COc1ccc2c(CCC(c3ccccc3)c3ccccc3)c3[n+](cc2c1OC)CCc1cc2c(cc1-3)OCO2	9.37% (active)
O=C1CC(c2ccc3c(c2)OCO3)c2ncn(-c3ccc(Cl)cc3)c2N1 (centres undefined)	60.3% (inactive)
Clc1nc(Cl)c2ncn(CC#CCn3cnc4c(Cl)nc(Cl)nc43)c2n1	62% (inactive)
COc1ccc(C2CC(=O)c3c(O)c(OC)c(OC)c(OC)c3O2)c(O)c1 (centres undefined)	64.9% (inactive)
C[N+](C)(CCOC(c1ccccc1)c1ccccc1)CC(=O)OCc1ccccc1	97.8% (inactive)
Nc1c2c(c(O)c3c1=C(CO)C=N3)=NCCS2	-79.3% (active)
Cc1cccc(NC(=O)[C@@H]2c3ccccc3C(=O)N(c3ccc(Cl)cc3)[C@H]2c2ccc(Cl)cc2)n1	53.1% (inactive)
CC(N)C(Cc1ccccc1)c1ccc(Cl)cc1 (centres undefined)	56.9% (inactive)
C=CCCCC(=O)CCC(=O)OCC1O[C@@H](O[C@@H]2C(O)[C@@H](OC(C)=O)C(C)O[C@H]2O[C@H](CC=C)CCCCC)C(O)[C@@H](OC(=O)/C(C)=C/C)[C@@H]1OC(=O)/C=C/c1ccccc1 (some centres undefined)	9.18% (active)
COc1ccc2c(c1OC)C(=O)O[C@@H]2[C@H]1c2c(c(C#CC#Cc3ccc(F)c(F)c3)c3c(c2OC)OCO3)CCN1C	68% (inactive)

system: NCI-H460 lung; assay: as above; details: 10 µM unless noted

Compound	growth
COc1cc2c3c(c1)nc(C)n3CCC2	104% (inactive)
Cc1sc2c(c1C)c(=O)nc1c(-c3nc4ccccc4s3)n[nH]n12	96.7% (inactive)
COc1cc2c(cc1OCCCCCN1CCN(c3ncnc4ccccc34)CC1)N=CC1CCCN1C2=O (centres undefined)	5.35% (active)
COc1cc2c(cc1OCCCCN1CCN(CC(=O)Nc3ccc(Cl)cc3C(=O)c3ccccc3Cl)CC1)N=CC1CCCN1C2=O (centres undefined)	-56.2% (active)
CCOC(=O)C1=C(C)NC(=O)NC1c1cc(=O)oc2ccc(C)cc12 (centres undefined)	108% (inactive)
COc1ccc2nc3cc(Cl)ccc3c(Nc3ccc(N(C)C)cc3)c2c1	70.6% (inactive)
C[C@@H](C[C@H](CCO)c1cc(C(F)(F)F)cc(C(F)(F)F)c1)c1ccc2ccccc2c1	106% (inactive)
COc1ccc2c(CCCc3ccc(Cl)cc3Cl)c3[n+](cc2c1OC)CCc1cc2c(cc1-3)OCO2	4.66% (active)
COc1cc2c(cc1OCCCCCCN1CCN(c3ncnc4ccccc34)CC1)N=CC1CCCN1C2=O (centres undefined)	3.48% (active)
c1cc[n+](Cc2c3ccccc3cc3c2ccc2ccccc23)cc1	42.8% (inactive)
CC(C)[C@@H]1CC[C@]2(CO2)[C@@H]2C(=O)OCC(C(=O)O)=C[C@H]21	7.86% (active)
N#Cc1c(NC(=O)c2cccs2)[n+]([O-])c2ccc(F)cc2[n+]1[O-]	99.1% (inactive)
CC(CCCC(=O)O)c1ccoc1 (centres undefined)	110% (inactive)
CCCCCCCC(=O)SCC/C=C/[C@@H]1CC(=O)NCc2nc(co2)C2=N[C@@](C)(CS2)C(=O)N[C@@H](C(C)C)C(=O)O1	3.41% (active)
Nc1c(C(=O)c2ccccc2)sc2nc(-c3cccs3)ccc12	12.1% (inactive)
COc1ccc2c(CCCCC(c3ccccc3)c3ccccc3)c3[n+](cc2c1OC)CCc1cc2c(cc1-3)OCO2	-83% (active)
CC(C)(C)C(=O)OCOP(=O)(OCOC(=O)C(C)(C)C)C1CCCN(OC(=O)c2ccccc2)C1=O (centres undefined)	15.6% (inactive)
O=C(Cc1ccccc1)Nc1nnc(NC2CCN(c3nnc(NC(=O)Cc4ccccc4)s3)CC2)s1	93.3% (inactive)
CCCCCCC1(/C=N/NC(N)=O)NC(=O)NC1=O (centres undefined)	111% (inactive)
CC(N)C(Cc1ccc(Cl)cc1)c1ccc(Cl)cc1 (centres undefined)	66% (inactive)

Compound	growth
CC(C)[C@@H](C)/C=C/[C@@H](C)[C@H]1CCC2=C3C=CC4=CC(=O)CC[C@]4(C)[C@H]3CC[C@@]21C	107% (inactive)
CCOC(=O)C1=C(C)N=C2Sc3cc(OC(F)(F)F)ccc3N2[C@H]1c1ccccn1	15.2% (inactive)
COC(=O)[C@]12CC[C@@H](C)[C@H](C)[C@@H]1C1=CC[C@@H]3[C@@]4(C)C(c5cnco5)=C[C@@](C)(CO)C4=CC[C@@]3(C)[C@]1(C)CC2	8.07% (active)
C=C1C(=O)O[C@H]2[C@H]1CC/C(Cn1cc(-c3cc(C)c(C)cc3C)nn1)=C\CC[C@@]1(C)O[C@@H]21	36.5% (inactive)
C=C1C(=O)O[C@H]2[C@H]1CC/C(CNC(=O)c1cc3cc(OC)ccc3[nH]1)=C\CC[C@@]1(C)O[C@@H]21	19.3% (inactive)
C=CCC(=O)N[C@H](/C=C/C(=O)O)Cc1ccc(-c2cc(Cl)cc(Cl)c2)cc1	99.6% (inactive)
NN1C(=O)CSC1=S	105% (inactive)
CC(=O)C(C(C)=O)C(c1ccccc1)C(C(C)=O)C(C)=O	105% (inactive)
COc1cc(NCCN(CC(C)C)CC(C)C)c2ncc(C)cc2c1	60.4% (inactive)
COc1ccc2c(CCC(c3ccccc3)c3ccccc3)c3[n+](cc2c1OC)CCc1cc2c(cc1-3)OCO2	-3.4% (active)
O=C1CC(c2ccc3c(c2)OCO3)c2ncn(-c3ccc(Cl)cc3)c2N1 (centres undefined)	14.3% (inactive)
Clc1nc(Cl)c2ncn(CC#CCn3cnc4c(Cl)nc(Cl)nc43)c2n1	12.5% (inactive)
COc1ccc(C2CC(=O)c3c(O)c(OC)c(OC)c(OC)c3O2)c(O)c1 (centres undefined)	9.27% (active)
C[N+](C)(CCOC(c1ccccc1)c1ccccc1)CC(=O)OCc1ccccc1	110% (inactive)
Nc1c2c(c(O)c3c1=C(CO)C=N3)=NCCS2	-60.5% (active)
Cc1cccc(NC(=O)[C@@H]2c3ccccc3C(=O)N(c3ccc(Cl)cc3)[C@H]2c2ccc(Cl)cc2)n1	52.5% (inactive)
CC(N)C(Cc1ccccc1)c1ccc(Cl)cc1 (centres undefined)	90.9% (inactive)
C=CCCCC(=O)CCC(=O)OCC1O[C@@H](O[C@@H]2C(O)[C@@H](OC(C)=O)C(C)O[C@H]2O[C@H](CC=C)CCCCC)C(O)[C@@H](OC(=O)/C(C)=C/C)[C@@H]1OC(=O)/C=C/c1ccccc1 (some centres undefined)	10.6% (inactive)
COc1ccc2c(c1OC)C(=O)O[C@@H]2[C@H]1c2c(c(C#CC#Cc3ccc(F)c(F)c3)c3c(c2OC)OCO3)CCN1C	103% (inactive)
